This note sets out measurements from PubChem BioAssay.

The nature of assay [1]: compounds altering circadian rhythm period length – cell-based, LOPAC library, luminescence reporter (AID 2774; call rule not given here;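 further: values are relative to mean of DMSO wells on each plate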). As to conditions: circadian reporter cells, at 7 µM, actives lie on both sides.
The test system of assay [2] is Hepatitis C virus NS3 helicase. The assay is described as follows: blockers of NS3h binding to ssDNA – biochemical, fluorescence polarization, LOPAC1280 library, primary screen (AID 687035; in the data active means inhibition above about 37%). As to conditions: Purified HCV NS3 helicase, Cy5-dT15 ssDNA binding fluorescence polarization; stronger effect = higher value; concentration not given here.
A short description of assay [3]: compounds altering Cy5-DNA-NS3h complex signal – biochemical, LOPAC1280, artefact control for HCV NS3 helicase inhibitor project (AID 687037; call rule not given here). The note with it: Cy5-DNA-NS3h complex fluorescence interference counterscreen.
Assay [4] can be described thus: viability loss with induced miR-34 in A549 – imaging, A549 dox-inducible miR-34, nuclei and caspase counts, primary screen (AID 1347080;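 active means compounds whose cell count with miR-34 switched on is under 0.7 times the count with it off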). The note with it: A549 miR-34 inducible, Hoechst nuclei count, 48 h.
Assay [5] can be described thus: galactose survival enhancers in mitochondrial complex I cybrids – cell-based, galactose medium, ATP luminescence, primary screen (AID 1645843;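 active means z-score of at least 1.8 in each of two replicates, scored against plate mean and spread of sample wells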;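 further: positive z means more ATP and so rescue of galactose-driven cybrid death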). As to conditions: complex I mutant cybrid cells, 72 h, stronger effect = higher value.
Assay [6] is described as follows: growth inhibition, single agent or in combination, cell-based, chromothripsis tumors, cisplatin or BGB combos (AID 1671449).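 Further: cells exposed for 96 hours; 0% = vehicle DMSO and 100% = killing by high DMSO.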 The note with it: LFS_MB_P medulloblastoma cells.
Assay [7] is described as follows: growth inhibition, single agent and combos, cell-based, chromothripsis tumors, cisplatin or BGB combos (AID 1671450).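 Further: cells exposed to compound for four days; 0% = vehicle DMSO and 100% = cell killing by high DMSO.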 As to conditions: HDN33 neuroblastoma cells, stronger effect = higher value.
A short description of assay [8]: growth inhibition, single agents and combos, ICB984, cell-based, cisplatin or BGB combos, synergistic combos for chromothripsis tumors (AID 1671451; call rule not given here;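 further: cells exposed for 96 hours before readout; 0% = vehicle DMSO and 100% = killing by high DMSO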). As to conditions: ICB984 medulloblastoma cells, drug combinations, stronger effect = higher value.
The nature of assay [9]: growth inhibition, single agents and combos, LFS_MB_1R, cell-based, cisplatin or BGB combos, synergistic combos for chromothripsis tumors (AID 1671452).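 Further: cells exposed for 96 hours before readout.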 As to conditions: LFS_MB_1R medulloblastoma cells, stronger effect = higher value.
Assay [10] in a line: growth inhibition, single agents and combos, HTB85, cell-based, BGB or cisplatin IC20 combos, synergistic combos for chromothripsis tumors (AID 1671453).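 Further: cells exposed for 96 hours before readout; 0% = vehicle DMSO and 100% = high DMSO killing control.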 As to conditions: HTB85 osteosarcoma cells, drug combinations, stronger effect = higher value.
Assay [11] is described as follows: growth inhibition, single agents and combos, CRL2098, cell-based, BGB or cisplatin IC20 combos, synergistic combos for chromothripsis tumors (AID 1671454).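 Further: cells exposed for 96 h before readout; 0% = vehicle DMSO and 100% = killing by high DMSO.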 The note with it: CRL2098 osteosarcoma cells, drug combinations, stronger effect = higher value.
Assay [12] in a line: growth inhibition, single agents and combos, HD-MB03, cell-based, BGB or cisplatin IC20 combos, synergistic combos for chromothripsis tumors (AID 1671455; in the data active means inhibition above about 83%;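 further: 0% = vehicle DMSO and 100% = high DMSO as cytotoxic control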). The note with it: HD-MB03 medulloblastoma cells, stronger effect = higher value.
Assay [13] can be described thus: growth inhibition, single agents and combos, UWB1.289, cell-based, BGB or cisplatin combos, synergistic combos for chromothripsis tumors (AID 1671456).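 Further: cells exposed to compound for four days; 0% = vehicle DMSO and 100% = killing by high DMSO.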 The note with it: UWB1.289 ovarian carcinoma cells, stronger effect = higher value.
A short description of assay [14]: growth inhibition, single agents and combos, LFS_MB_2R, cell-based, cisplatin combos, synergistic combos for chromothripsis tumors (AID 1671457).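 Further: cells exposed to compound for four days before readout.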 As to conditions: LFS_MB_2R medulloblastoma cells, stronger effect = higher value.
Assay [15] can be described thus: growth inhibition, MDA-MB-436, cell-based, BGB or cisplatin combos, synergistic combos for chromothripsis tumors (AID 1671458; call rule not given here;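 further: cells exposed for 96 hours; 0% = vehicle DMSO and 100% = killing by high DMSO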). As to conditions: MDA-MB-436 breast carcinoma growth inhibition, drug combinations, stronger effect = higher value.
Assay [16] can be described thus: UWB1.289_BRCA1 ovarian cancer growth, cell-based, BGB or cisplatin combinations (AID 1671459). As to conditions: UWB1.289 BRCA1 ovarian carcinoma, drug combinations, stronger effect = higher value.
Assay [17] is described as follows: drug combination toxicity in non-malignant astrocytes – cell-based, BGB or cisplatin IC20 combos, cytotoxicity control for chromothriptic childhood tumor combination screen (AID 1671460).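 Further: cells exposed to compounds for 96 hours before viability readout; 0% = vehicle and 100% = killing control.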 As to conditions: Human astrocytes, viability inhibition, drug combinations, at 0.5 µM, stronger effect = higher value.
Assay [18] is described as follows: BT084 cell growth, single and combined drugs, ICGC_MB145, cisplatin and BGB IC40 combos (AID 1671461).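 Further: cells exposed to drugs for 96 hours; 0% = vehicle DMSO and 100% = high DMSO full killing control.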 The note with it: BT084 medulloblastoma cells, drug combinations, stronger effect = higher value.
A short description of assay [19]: RCMB18 cell growth, single agent and combined, cisplatin and BGB IC40 combos (AID 1671462).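 Further: cells exposed to compound for four days.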 As to conditions: RCMB18 medulloblastoma cells, stronger effect = higher value.
Assay [20] is described as follows: CRL1545 cell growth, single agent and combined, cisplatin and BGB IC20 combos (AID 1671464).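 Further: cells exposed to compound for 96 hours before readout; 0% = vehicle DMSO and 100% = high DMSO killing control.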 As to conditions: CRL1545 osteosarcoma cells, stronger effect = higher value.
[21] abbreviates: stronger effect = lower value, cell number ratio, induced over uninduced.
The mark [22] stands for this setting: measured here: relative caspase fold change +Dox/-Dox.
[23] abbreviates: measured here: total cells with miR-34 induction, stronger effect = lower value.
Setting [24] is: measured here: total cells without miR-34 induction.
The mark [25] stands for this setting: measured here: combination with BGB IC40, at 0.05 µM.
[26] abbreviates: measured here: with BGB IC20 combination, at 0.5 µM.
The mark [27] stands for this setting: measured here: with cisplatin IC20 combination, at 0.5 µM.
Setting [28] is: measured here: combination with cisplatin, at 0.5 µM.
Setting [29] is: measured here: combination with cisplatin, at 5 µM.

Calls of active or inactive are those of the source. Unless noted, no stated cut-off is given here; in the data, active means inhibition above about 80%; inactive means the rest.

On to `Cc1nc(N=Nc2cc(S(=O)(=O)O)c3cc([N+](=O)[O-])cc(S(=O)(=O)O)c3c2)c(COP(=O)(O)O)c(C=O)c1O`, for which the period change in assay [1] was -0.275 h (inactive). Besides, the inhibition in assay [2] was 58% (active). In assay [3], the fluorescence ratio (interference) is 0.8 (active). Further, the values for the fold change in assay [4] (setting [21]) and in assay [4] (setting [22]) were 1.02 (inactive) and 1.61, respectively. The cell count in assay [4] (setting [23]) stood at 10500; in assay [4] (setting [24]) it was 10300. The z-score in [5] is 1.9 (active).

On to `Nc1ccn([C@@H]2O[C@H](CO)[C@@H](O)[C@@H]2O)c(=O)n1`, for which, in assay [1], the period change is -0.07 h (inactive). Moreover, the inhibition in [2] is -4% (inactive). For the same compound, in [3], the fluorescence ratio (interference) is 0.9 (inactive). The fold change in assay [4] (setting [21]) was 0.984 (inactive); in [4] (setting [22]), 1.55. Also, the cell count in assay [4] (setting [23]) came out at 1860; in assay [4] (setting [24]), 1890. The z-score in assay [5] was -0.93 (inactive).

On to `NC(N)=[N+]1CCc2ccccc2C1`, for which the period change in [1] is -0.15 h (inactive). Further, the inhibition in assay [2] was -1% (inactive). In addition, the fluorescence ratio (interference) in assay [3] was 1.1 (inactive). Further, the fold change is 1.01 (inactive) in assay [4] (setting [21]) and 1.06 in assay [4] (setting [22]). Besides, the results for the cell count in [4] (setting [23]) and in assay [4] (setting [24]) were 8570 and 8500, respectively. The z-score in assay [5] was -0.075 (inactive).

As to `Cc1ccc(NC(=O)CCCCCC(=O)Nc2ccccc2N)cc1`, the fold change is 1.01 (inactive) in [4] (setting [21]) and 1.02 in assay [4] (setting [22]). Further, the cell count in assay [4] (setting [23]) stood at 5390; in assay [4] (setting [24]), 5360. The inhibition was 2.92% (inactive) in assay [6] (at 0.5 µM, stronger effect = higher value); -29.8% in assay [6] (measured here: combination with BGB IC20, at 0.005 µM); -45% in assay [6] (measured here: combination with BGB IC40, at 0.005 µM); -45.4% in assay [6] (setting [25]); -6.67% in assay [6] (measured here: combination with cisplatin, at 0.5 µM, stronger effect = higher value); 65.8% in [6] (measured here: combination with cisplatin, at 5 µM, stronger effect = higher value). The inhibition is 11% in assay [7] (BGB combo, at 5 µM); -14.2% (inactive) in assay [7] (at 0.5 µM); 32% in assay [7] (cisplatin combo, at 5 µM); -21.3% in assay [7] (setting [26]); -11% in assay [7] (setting [27]); 25.4% in assay [7] (single agent, at 5 µM). The inhibition in assay [8] (BGB IC20 combo, at 0.005 µM) is -3.62%; in assay [8] (BGB IC40 combo, at 0.005 µM), -26.5%; in assay [8] (BGB IC40 combo, at 0.05 µM), 6.33%; in assay [8] (at 0.5 µM), -27.2% (inactive); in assay [8] (cisplatin combo, at 0.05 µM), 1.63%; in assay [8] (cisplatin combo, at 0.5 µM), -36.9%. For the same compound, the inhibition was -6.29% in assay [8] (cisplatin combo, at 5 µM); -12.7% in assay [8] (measured here: 5 uM single agent, at 5 µM); -31.8% (inactive) in assay [9] (at 0.5 µM); -38% in assay [9] (setting [25]); -38.7% in [9] (setting [28]); 61.4% in [9] (setting [29]). Also, the inhibition in [10] (at 0.5 µM) was -11.4% (inactive); in [10] (measured here: with BGB IC20, at 0.5 µM) it was 11.7%; in [10] (measured here: with BGB IC20, at 5 µM) it was 31.2%; in assay [10] (measured here: with cisplatin IC20, at 0.5 µM) it was -26.9%; in assay [10] (measured here: with cisplatin IC20, at 5 µM), 33.8%; in [10] (single agent, at 5 µM) it was 12.7%. The inhibition is -71% (inactive) in assay [11] (at 0.5 µM); -75.9% in [11] (measured here: combination with BGB at IC20, at 0.5 µM); -67.2% in [11] (measured here: combination with cisplatin at IC20, at 0.5 µM); -7.72% (inactive) in assay [12] (at 0.5 µM); 0.828% in assay [12] (measured here: combo with BGB at IC20, at 0.5 µM); -9.85% in assay [12] (measured here: combo with cisplatin at IC20, at 0.5 µM). The inhibition in [13] (at 0.5 µM) is -13.2% (inactive); in [13] (measured here: inhibition with BGB combination, at 0.05 µM), -44.6%; in assay [13] (measured here: inhibition with cisplatin combination, at 0.05 µM), -27.1%; in assay [14] (at 0.5 µM) it was -23.5% (inactive); in assay [14] (setting [28]) it was -17.5%; in assay [14] (setting [29]) it was 50.2%. The inhibition is -27.5% (inactive) in assay [15] (at 0.5 µM); -25.9% in [15] (measured here: BGB combination, at 0.5 µM); -14.6% in assay [15] (measured here: BGB combination, at 5 µM); -44.2% in assay [15] (measured here: cisplatin combination, at 0.5 µM); 15.1% in assay [15] (measured here: cisplatin combination, at 5 µM); 23.3% in assay [16] (BGB combination, concentration series, at 5 µM). Moreover, the inhibition in assay [16] (at 0.5 µM) is -23.2% (inactive); in assay [16] (cisplatin combination, concentration series, at 5 µM), 51.6%; in [17], -11.1% (inactive); in assay [17] (measured here: combo with BGB IC20), -7.99%; in [17] (measured here: combo with cisplatin IC20) it was -17.6%; in assay [18] (at 0.5 µM) it was -11.1% (inactive). The inhibition was 8.17% in assay [18] (cisplatin combination, at 0.5 µM); 68.8% in [18] (cisplatin combination, at 5 µM); -52.4% in assay [18] (measured here: BGB IC40 combination 0.05 uM, at 0.05 µM); 25.1% in assay [18] (single agent, at 5 µM); 6.99% (inactive) in [19] (at 0.5 µM); 67.3% in assay [19] (cisplatin combo, at 5 µM). Besides, the inhibition in assay [19] (measured here: BGB IC40 combination, at 0.05 µM) was -18.3%; in [19] (setting [28]), 0.344%; in assay [19] (single agent, at 5 µM) it was 35.9%; in assay [20] (at 0.5 µM) it was 6.85% (inactive); in assay [20] (setting [26]), 21.7%; in assay [20] (setting [27]), -2.22%. The inhibition was -29% in [20] (single agent, at 0.05 µM) and 60.5% in assay [20] (single agent, at 5 µM).
